Source: the supplement of paper PMC10503962

The compounds below were run on Trichuris muris adult worms (assay: mean motility score (Paragon pixel variance) of adult worms (arbitrary units); higher = more motile worms, i.e. less anthelmintic effect; extreme values may be limits of the assay). Settings: 100 µM; 24 h.
Procedure: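 Primary ex vivo screen of 409 approved drugs against adult Trichuris muris worms: one worm per well in RPMI-1640 with penicillin/streptomycin, 100 µM drug in 1% DMSO, 37 °C, 5% CO2 for 24 h. Motility was recorded with INVAPP (200-frame movies) and scored with the Paragon pixel-variance algorithm. Values are means of triplicate wells run on three occasions; levamisole was the positive control and DMSO the negative control.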
Work on `O=C1CC[C@@]2(O)[C@H]3Cc4ccc(O)c5c4[C@@]2(CCN3CC2CC2)[C@H]1O5` [naltrexone] yielded a mean motility score of 3530.
Compound `C[C@H](N)[C@H](O)c1ccc(O)c(O)c1` [levonordefrin] has a mean motility score of 2110.
Work on `C#CCN(C)[C@H](C)Cc1ccccc1.Cl` [selegiline hydrochloride] yielded a mean motility score of 2950.
For `CC(C)N(CCC(C(N)=O)(c1ccccc1)c1ccccn1)C(C)C` (centres undefined) [disopyramide], the mean motility score was 1630.
`[O-][n+]1ccccc1S` [pyrithione] gave a mean motility score of 3120.
With `CNC(=O)Oc1ccc2c(c1)[C@]1(C)CCN(C)[C@@H]1N2C` [physostigmine] the mean motility score was 3170.
`COc1cc2c(c(OC)c1OC)-c1ccc(OC)c(=O)cc1[C@@H](NC(C)=O)CC2` [colchicine] was tested, and the mean motility score was 1420.
Compound `CC[C@H]1[C@H]2CC3[C@@H]4N(C)c5ccccc5[C@]45C[C@H]([C@@H]2C5O)N3[C@@H]1O` (some centres undefined) [ajmaline] has a mean motility score of 1790.
For `C[N+](C)(C)CCCCCCCCCC[N+](C)(C)C.[Br-].[Br-]` [decamethonium bromide], the mean motility score was 2280.
With `CN(C)C(=O)Oc1ccc[n+](C)c1.[I-]` [pyridostigmine iodide] the mean motility score was 2610.
Compound `CN1C[C@H](C(=O)N[C@]2(C)O[C@@]3(O)[C@@H]4CCCN4C(=O)[C@H](Cc4ccccc4)N3C2=O)CC2c3cccc4[nH]cc(c34)C[C@H]21.CS(=O)(=O)O` (some centres undefined) [dihydroergotamine methanesulfonate] has a mean motility score of 1730.
With `CN(C)C(=O)Oc1cccc([N+](C)(C)C)c1.COS(=O)(=O)[O-]` [neostigmine methylsulfate] the mean motility score was 1600.
Compound `COc1ccc(C(CN(C)C)C2(O)CCCCC2)cc1.Cl` (centres undefined) [venlafaxine hydrochloride] has a mean motility score of 1570.
`C#C[C@]1(O)CC[C@H]2[C@@H]3CCC4=CC(=O)CC[C@]4(C)[C@H]3CC[C@@]21C` [ethisterone] gave a mean motility score of 1590.
In the case of `COc1ccc(CCN2CCC(Nc3nc4ccccc4n3Cc3ccc(F)cc3)CC2)cc1` [astemizole], the mean motility score was 0.
`CC(C)C[C@H]1C(=O)N2CCC[C@H]2[C@]2(O)O[C@](NC(=O)C3C=C4c5cccc6[nH]c(Br)c(c56)C[C@H]4N(C)C3)(C(C)C)C(=O)N12.CS(=O)(=O)O` (some centres undefined) [bromocriptine methanesulfonate] showed a mean motility score of 2300.
Work on `C=CCN1CC[C@]23c4c5ccc(O)c4O[C@H]2C(=O)CC[C@@]3(O)[C@H]1C5.Cl` [naloxone hydrochloride] yielded a mean motility score of 3870.
`Cl.O=C(CCCN1CCC(n2c(=O)[nH]c3ccccc32)CC1)c1ccc(F)cc1` [benperidol hydrochloride] gave a mean motility score of 3960.
`N[C@@H](Cc1cc(Br)c(O)c(Br)c1)C(=O)O` [3,5 dibromotyrosine] showed a mean motility score of 3040.
`CCCN1C[C@H](CSC)C[C@@H]2c3cccc4[nH]cc(c34)C[C@H]21.CS(=O)(=O)O` [pergolide mesylate] showed a mean motility score of 3150.
Work on `CCOP(=O)(OCC)Oc1ccc([N+](=O)[O-])cc1` [paraoxon] yielded a mean motility score of 0.
For `COc1cc([C@@H]2c3cc4c(cc3[C@H](O)[C@H]3COC(=O)[C@H]23)OCO4)cc(OC)c1OC` [podofilox], the mean motility score was 3650.
Compound `CC[C@@H](CO)NC(=O)[C@@H]1C=C2c3cccc4[nH]cc(c34)C[C@H]2N(C)C1.O=C(O)/C=C\C(=O)O` [methylergonovine maleate] has a mean motility score of 2650.
`CN(C)C(=O)Oc1cc(OC(=O)N(C)C)cc(C(O)CNC(C)(C)C)c1.Cl` (centres undefined) [bambuterol hydrochloride] showed a mean motility score of 1410.
